The list is not random: actives were taken first. Their share in the collection is about 11%.
NS1 inh: blocks influenza NS1 protein function; Potency, µM (doses to about 46.1 µM), inactives show at the top dose activity, positive = more growth; 0.4% of 270,000 active; calls by dose curve; note: actives are rising curves; nearly all actives have a fitted effect of over 50% in size
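S. cerevisiae expressing influenza A NS1, grown in glucose, washed, then diluted 1:100 into pH 6.0 -URA galactose medium with 23 nl compound. Growth recovery read as OD600; NS1-free strain serves as control.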
Pf growth 96h: P. falciparum growth inhibition at 96 hours | 6.9% of 320,000 active | Potency, µM (doses to about 28.7 µM), without a hit: at the top dose activity change, negative = inhibition, hits mostly inhibitors | P. falciparum luciferase reporter growth, 96 h; note: % is set by controls: 0 for no effect and ±100 for the full control effect
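Readout is luminescence from an integrated firefly luciferase in P. falciparum. Red cells, 2% hematocrit and 0.05% parasitemia final, were cultured with compound through two parasite generations (96 hours) at 37 C, 5% CO2.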
Pf growth 48h: inhibits P. falciparum growth in the first generation, 48 h; 5.9% of 310,000 active; P. falciparum luciferase growth in erythrocytes, 48 h; AID 504832; Potency, µM (doses to about 28.7 µM), for the others: at the highest dose activity change, negative = inhibition, hits mostly inhibitors; note: % is set by controls: 0 for no effect and ±100 for the full control effect
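Luciferase-expressing parasites in RBCs, 2% Hct / 0.1% parasitemia final; RPMI 1640 + 0.5% Albumax; 37 C, 5% CO2, one generation; luminescence read-out, lower signal = inhibition.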
VACV Venus inh: vaccinia inhibition (Venus reporter) | Vaccinia virus Venus reporter expression, fluorescence | Potency, µM (series often up to 36.5 µM), for inactives: at the top dose activity change, negative = inhibition, most hits filed as inhibitors | 0.46% of 330,000 active; calls by dose curve; tested in A549 cells; note: % is set by controls: 0 for no effect and ±100 for the full control effect; nearly all actives have a fitted effect of over 30% in size
HCV inhibitor: inhibitors of hepatitis C virus infection | Potency, µM (series often up to 41.8 µM), for inactives: at the top dose activity change, negative = inhibition, usual class: inhibitors | AID 651820 | Huh7.5.1 HCVcc-Cre infection, luciferase reporter, 44 h | 3.4% of 340,000 active; note: % is set by controls: 0 for no effect and ±100 for the full control effect
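After 44 h co-culture of compound, cells and HCVcc-Cre (~0.5 moi), substrate is added for 15 min at room temperature and luciferase measured over 15 sec. Cells were seeded at 1,000/well and pre-cultured 4 h.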
Vaccinia mCherry: inhibitors of vaccinia virus infection (mCherry reporter signal). Vaccinia virus mCherry reporter infection, fluorescence. Potency, µM (series often up to 36.5 µM), inactives show top-dose activity change, negative = inhibition, actives largely listed as inhibitors. 0.63% of 310,000 active. AID 720579; calls by dose curve; tested in A549 cells; note: % is set by controls: 0 for no effect and ±100 for the full control effect; nearly all actives have a fitted effect of over 35% in size
The depositor's hits bear a star; i = inactive; ? = inconclusive; nt = no result shown; ! = not active in a repeat; [ ] = remark or other dose. Unless noted, calls come from the whole dose curve; as a rule, active = well fitted inhibition curve with a large enough effect; inconclusive = small, poorly fitted or top-dose-only effect, or another doubt; inactive = no such curve, though single readings can be large or run the other way. Potency is the fitted concentration of half-maximal effect.

SMILES | NS1 inh | Pf growth 96h | Pf growth 48h | VACV Venus inh | HCV inhibitor | Vaccinia mCherry
CN1C2CCC1CC(NC(=O)CSc1ccc(C(C)(C)C)cc1)C2 (stereo not drawn) | -1% | -4% | ? | nt | -9% | nt
CCCCCOc1ccc(/C=C/c2c([N+](=O)[O-])c(=O)n(C)c(=O)n2C)cc1 | 1% | ? | 12µM* | -6% | -16% | -6%
CCN(CC)c1ccc(-c2nc3cnccc3n2C)cc1 | -16% | 22% | 98% | -5% | 11µM* | nt
O=C(C1=COCCO1)N1CCN(S(=O)(=O)c2cccc(Cl)c2Cl)CC1 | -2% | 15µM* | ? | nt | 8% | nt
COc1cccc(NC(=O)CSc2nnc(-c3cc(C)n(-c4ccccc4)c3C)o2)c1 | -41% | 10µM* | 171% | -17% | -27% | -28%
Cc1c(C(=S)NC(=O)C2CC2)c(=O)n(-c2ccccc2)n1C | nt | 15µM* | -30% | -22% | -9% | 0%
CCOC(=O)c1ccccc1NC(=O)CN(c1ccccc1)S(=O)(=O)c1ccc(OCC)cc1 | nt | nt | nt | -1% | nt | -7%
CCn1cc(C(=O)N2CCN(c3ccccc3OC)CC2)c2cc(OC)c(OC)cc2c1=O | nt | 18% | -6% | -17% | -18% | -19%
CC1CCC(NC(=O)C2CCC(CNc3c(N4CCCCC4)c(=O)c3=O)CC2)CC1 (stereo not drawn) | -1% | -11% | ? | -19% | 16% | 10%
O=C(Nc1nc2cc3c(cc2s1)OCO3)C1CC1 | -7% | 95% | 81% | -7% | 10µM* | -12%
COc1ccc(C(=O)C2CCCN(C(=O)Cn3nc(C)cc3C)C2)cc1F (stereo not drawn) | 2% | -17% | -11% | 0% | 2% | -9%
COc1ccc(OC)c(C(c2nnnn2C2CCCC2)N2CCc3ccccc3C2)c1 (stereo not drawn) | -60% | 24% | 2.9µM* | ? | 11µM* | nt
COC(=O)[C@@]1(Cc2ccc(OC)cc2)[C@H]2c3cc(C(=O)N(C)C)n(Cc4c(CO)[nH]cc(C)c4=O)c3C[C@H]2CN1C(=O)c1ccccc1 | nt | nt | nt | -2% | 14% | -6%
COc1ccc2c(c1)c(C)cc[n+]2Cc1ccccc1 | 14% | 0% | ? | nt | -17% | nt
COc1ccc(-c2cc(C(=O)Nc3cccnc3Cl)no2)cc1OC | -4% | ? | 11% | -2% | -5% | -23%
O=c1[nH]nc(SCCS(=O)(=O)c2ccc(F)cc2)n1-c1ccccc1 | 4% | -23% | ? | 2.2µM* | -12% | 1.3µM*
CC(=O)CSc1nc2c(c(=O)[nH]c(=O)n2C)n1Cc1cccc(Br)c1 | 25% | 44% | -16% | ? | 13µM* | -15%
CN1C2CCC1CC(OC(=O)c1c[nH]c3ccccc13)C2 (stereo not drawn) | -13% | ? | 12µM*! | -8% | ? | -1%
O=C(Nc1ccccc1)C1CCCN1C(=O)NCc1ccccc1 (stereo not drawn) | 2% | 30% | -2% | -10% | 24% | -16%
CC(=O)c1sc(NC(=O)CSCc2c(C)noc2C)nc1-c1ccccc1 | nt | ? | 10µM* | -14% | 0% | -7%
FC(F)(F)c1cc(-c2ccc(Cl)cc2)nc(NCc2cccnc2)n1 | -19% | nt | 3.7µM* | ? | 11µM* | ?
Cc1ccc2oc(=O)c3cnn(CC(=O)NCCN4CCOCC4)c3c2c1 | -10% | 9.3µM* | 13% | -6% | 11% | i
CCn1ccnc1[C@@H]1C[C@H]2CN(Cc3ccccc3OC)C(=O)[C@]23CCCN13 | -1% | 9.3µM* | 11% | nt | 29% | nt
COc1ccc(C(c2sc3nc(C)nn3c2O)N2CCN(Cc3ccccc3)CC2)cc1OC (stereo not drawn) | -9% | 0.83µM* | ? | 3% | 28% | i
CCC(=O)N1N=C(c2ccc(NS(=O)(=O)c3ccccc3)cc2)CC1c1ccco1 (stereo not drawn) | nt | nt | nt | nt | 11µM* | nt
SMILES | NS1 inh | Pf growth 96h | Pf growth 48h | VACV Venus inh | HCV inhibitor | Vaccinia mCherry
COc1ccccc1NC(=O)C1=C(C)NC(SCC(=O)c2ccccc2)=C(C#N)C1c1ccco1 (stereo not drawn) | -4% | nt | 9.3µM* | 2% | 7.9µM* | -21%
Nc1nnc(Cc2ccccc2)s1 | 2% | -19% | nt | -4% | 27% | -10%
COc1ccc(CCNC(=O)CN2C(=O)COc3ccc(S(=O)(=O)N4CCCCCC4)cc32)cc1OC | nt | nt | nt | 5% | nt | -9%
Cc1ccccc1Nc1cc(C)c2c(O)cccc2n1 | -33% | 14% | ? | -4% | -5%[8.37 µM] | ?
N=C1C(c2ccccc2)=C(O)CN1NC(=O)c1ccccc1 | nt | 25% | 8% | -10% | 18% | i
CN1CCN(C(=O)c2cccc(-c3ccc4nncn4c3)c2)CC1 | nt | nt | nt | 5% | nt | 10%
CCn1c(=O)c(C(=O)Nc2ncccc2O)c(O)c2ccccc21 | -88% | ? | 43% | -19% | -6% | ?
CC(C)(C)c1cc(/C=C(\C#N)C(N)=S)cc(C(C)(C)C)c1O | -49% | nt | nt | ? | nt | ?
CC(C)(C)n1nnnc1C(c1cccs1)N(Cc1ccc(Cl)cc1)CC1CCCO1 (stereo not drawn) | -1% | ? | 13µM* | ? | ? | 11µM*
CC(C)C[C@@H](CO)N(Cc1ccccc1)S(=O)(=O)N(Cc1ccccc1)[C@H](CO)CC(C)C | nt | ? | 4.7µM* | ? | ? | -27%
CCOC(=O)C1=C(c2ccccc2)N=c2sc(=Cc3cc(OC)c(OC)c(OC)c3)c(=O)n2C1c1cccs1 (stereo not drawn) | nt | nt | nt | -10% | nt | -7%
CC(=O)c1ccc(C(=O)N2CCc3c([nH]c4ccccc34)C2c2cccc(C)n2)s1 (stereo not drawn) | 4% | 13µM* | ? | -19% | -12% | ?
CN1/C(=C\C=[N+](C)c2ccccc2)C(C)(C)c2ccccc21 | -7% | 2.1µM* | 0.41µM* | ? | 11µM* | -11%
CC(OC(=O)c1ccc(-c2ccc(O)cc2)cc1)C(=O)NC1CCCCC1C (stereo not drawn) | nt | ? | -20% | -16% | 13µM* | -24%
Cc1ccc(NC(=S)N(CCCN2CCOCC2)Cc2ccco2)cc1 | 2% | 12µM* | 2% | -11% | 4% | -22%
O=C(N/N=C/c1ccc([N+](=O)[O-])o1)c1sc2ccccc2c1Cl | -42% | 1.7µM* | ? | nt | ? | nt
O=S(=O)(CCN1CCOCC1)c1ccc(Oc2ccc(S(=O)(=O)CCN3CCOCC3)cc2)cc1 | 1% | ? | -24% | 2.2µM* | 3.5µM* | ?
CCCOc1ccc(/C=N/Nc2ccccn2)cc1OC | nt | 440% | 198% | -11% | ? | -20%
COCCNCC#CCOc1ccc(OC)cc1 | 4% | 51% | 3% | -2% | 14% | 0%
O=C(COc1ccc([N+](=O)[O-])cc1)NCCc1nc2ccccc2[nH]1 | 1% | 130% | 0% | 4% | 13% | i
CC(C)(C)NC(=O)Cn1c(SCC(=O)NC2CCCCC2)nc2ccccc21 | 7% | nt | ? | nt | -9% | nt
CCC(C)Nc1c2c(nc3c(-c4ccccc4)c(C)nn13)CCC2 (stereo not drawn) | -16% | ? | ? | nt | 2.2µM* | nt

Bioassay records: PubChem, National Center for Advancing Translational Sciences (NCATS)
